Inconclusive results are not listed. Activity calls are given as the source filed them. Calls follow the shape of the dose curve; as a rule, active = well fitted curve in the direction sought with a large enough effect; inconclusive = small, poorly fitted or top-dose-only effect, or another doubt; inactive = no such curve, though single readings can be large; an effect the other way counts as inactive or inconclusive.

Potency and outcome data for 10 molecules are collected here from PubChem BioAssay (NCATS).

One experiment concerns C33A. Put plainly: Primary qHTS to identify gynecologic anti-cancer compounds using libraries of approved drugs and bioactive compounds (AID 1345084). Also: nearly all actives have a fitted effect of over 55% in size. As to conditions: Gynecologic cancer cell panel viability, ATPlite luminescence, 48 h; series mostly up to 57.5 µM. The procedure, abridged: (§1)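 Cells, 1,000 per well, plated 16 h, then exposed 48 h at 37 C to compounds. Viability by ATPlite luminescence after 15 min at room temperature.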

In the next experiment the test system is Es-2. Described as above. As to conditions: Gynecologic cancer cell panel viability, ATPlite luminescence, 48 h; series mostly up to 57.5 µM. The procedure, abridged:
as §1
In general terms: In ATP-based viability assays light output follows the ATP content of the culture.

The subject of another experiment is JEG-3. Described as above. As to conditions: Gynecologic cancer cell panel viability, ATPlite luminescence, 48 h; series mostly up to 57.5 µM. An outline of the steps: as §1
A further experiment deals with OV90. Described as above. The note with it: Gynecologic cancer cell panel viability, ATPlite luminescence, 48 h; series mostly up to 57.5 µM. The procedure, abridged: as §1
In the next experiment the test system is PA-1. The description is as above. As to conditions: Gynecologic cancer cell panel viability, ATPlite luminescence, 48 h; series mostly up to 57.5 µM. The procedure, abridged: as §1
Another experiment deals with MCC-13. Put plainly: qHTS assay to identify novel small-molecules to repurpose for Merkel cell carcinoma treatment (AID 1296009). Also: nearly all actives have a fitted effect of over 60% in size. The note with it: MCC and control cell lines, CellTiter-Glo viability, 72 h; series mostly up to 46 µM. An outline of the steps:
(§2)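 Cells were incubated with compound for 72 hr at 37 degree celsius before CellTiter-Glo addition. Luminescence was normalized with no-cell wells as full cytotoxicity and DMSO as baseline.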
Background: Quantitative high-throughput screening tests each substance at several concentrations.

A further experiment deals with MKL-1. The experiment is described as above. As to conditions: MCC and control cell lines, CellTiter-Glo viability, 72 h; series mostly up to 46 µM. The procedure, abridged: as §2
A further experiment deals with UISO. Described as above. The note with it: MCC and control cell lines, CellTiter-Glo viability, 72 h; series mostly up to 46 µM. An outline of the steps:
as §2

The subject of another experiment is CAOV3. Put plainly: Primary qHTS to identify gynecologic anti-cancer compounds using libraries of approved drugs and bioactive compounds (AID 1345084). Also: nearly all actives have a fitted effect of over 55% in size. As to conditions: Gynecologic cancer cell panel viability, ATPlite luminescence, 48 h; series mostly up to 57.5 µM. An outline of the steps:
as §1

For another experiment, the system named is CASKI. The experiment is described as above. As to conditions: Gynecologic cancer cell panel viability, ATPlite luminescence, 48 h; series mostly up to 57.5 µM. An outline of the steps:
as §1

The next experiment concerns HeLa. Described as above. As to conditions: Gynecologic cancer cell panel viability, ATPlite luminescence, 48 h; series mostly up to 57.5 µM. The procedure, abridged: as §1
In the next experiment the test system is Hek293T. The experiment is described as above. The note with it: Gynecologic cancer cell panel viability, ATPlite luminescence, 48 h, control line for the selectivity index; series mostly up to 57.5 µM. The procedure, abridged:
as §1

The test system of a further experiment is SKOV3. The experiment is described as above. As to conditions: Gynecologic cancer cell panel viability, ATPlite luminescence, 48 h; series mostly up to 57.5 µM. An outline of the steps:
as §1

The next experiment relates to Tov-21-G. The description is as above. As to conditions: Gynecologic cancer cell panel viability, ATPlite luminescence, 48 h; series mostly up to 57.5 µM. The procedure, abridged: as §1
The next experiment concerns NIH3T3. Put plainly: qHTS assay to identify novel small-molecules to repurpose for Merkel cell carcinoma treatment (AID 1296009). Also: nearly all actives have a fitted effect of over 60% in size. As to conditions: MCC and control cell lines, CellTiter-Glo viability, 72 h; at 44.8 µM (top of the series). An outline of the steps: as §2
The next experiment deals with MKL-2. The experiment is described as above. As to conditions: MCC and control cell lines, CellTiter-Glo viability, 72 h; series mostly up to 46 µM. An outline of the steps:
as §2

The next experiment concerns WaGa. The experiment is described as above. The note with it: MCC and control cell lines, CellTiter-Glo viability, 72 h; series mostly up to 46 µM. An outline of the steps: as §2
For another experiment, the system named is MCC-26. Described as above. The note with it: MCC and control cell lines, CellTiter-Glo viability, 72 h; series mostly up to 46 µM. An outline of the steps: as §2
Potency is read from the fitted curve at half-maximal effect.

For `CC[C@]12CCCN3CCc4c(n(c5ccccc45)C(=O)C1)[C@@H]32`, the Potency result in the experiment on C33A, in the experiment on Es-2, in the experiment on JEG-3 and in the experiment with OV90 was “inactive” throughout. For the same molecule, the Potency in the experiment on PA-1 was 20 µM (active).
With `CC(=O)OCC1=C(C(=O)O)N2C(=O)[C@@H](NC(=O)CSc3ccncc3)[C@H]2SC1`, the Potency result with MCC-13, with MKL-1, in the experiment on UISO, with C33A, with CAOV3 and with CASKI was “inactive” throughout. For the same molecule, the Potency result in the experiment on Es-2, in the experiment on HeLa, in the experiment with Hek293T, in the experiment on JEG-3, with OV90 and with PA-1 was “inactive” throughout. Moreover, the Potency result in the experiment on SKOV3 and with Tov-21-G was “inactive” throughout.
Regarding `CCOc1ccccc1C(N)=O`, the Potency result in the experiment on MCC-13, with C33A, in the experiment with CAOV3, in the experiment with CASKI, in the experiment with Es-2 and in the experiment on HeLa was “inactive” in each case. Moreover, the Potency result in the experiment with Hek293T, with JEG-3, in the experiment on OV90, in the experiment on PA-1, in the experiment with SKOV3 and in the experiment on Tov-21-G was “inactive” each time. Besides, the molecule was called inactive in the experiment with NIH3T3.
Turning to `CCc1oc2ccccc2c1C(=O)c1cc(I)c(O)c(I)c1`, the Potency entry in the experiment with MCC-13, in the experiment on MKL-1, with MKL-2, with WaGa, in the experiment with C33A and in the experiment with CAOV3 was “inactive” throughout. Moreover, the Potency entry with CASKI, with Es-2, in the experiment on HeLa, in the experiment on Hek293T, with JEG-3 and in the experiment with OV90 was “inactive” in each case. For the same molecule, the Potency entry with PA-1 and in the experiment with Tov-21-G was “inactive” throughout.
With `CCCCCCCCCCCCCC[N+](C)(C)Cc1ccccc1`, the Potency in the experiment with MCC-26 was 21.1 µM (active); in the experiment on MKL-1, 6.68 µM (active); in the experiment on MKL-2 it was 1.06 µM (active); in the experiment with UISO it was 6.68 µM (active); in the experiment with WaGa, 7.5 µM (active); with C33A, 25.1 µM (active). The Potency with CASKI was 14.1 µM (active); in the experiment with HeLa it was 25.1 µM (active); in the experiment with SKOV3, 22.4 µM (active); in the experiment on Tov-21-G, 20 µM (active).
Take `C=C[C@H]1CN2CC[C@H]1C[C@H]2[C@H](O)c1ccnc2ccc(OC)cc12`: the Potency result in the experiment on MCC-13, in the experiment on MKL-1, with MKL-2, in the experiment with UISO, with C33A and in the experiment with CAOV3 was “inactive” in each case. In addition, the Potency result in the experiment on CASKI, in the experiment on Es-2, with HeLa, in the experiment on Hek293T, in the experiment on JEG-3 and with PA-1 was “inactive” in each case. Moreover, the Potency entry in the experiment with SKOV3 and with Tov-21-G was “inactive” each time.
With `O=C(CCCN1CC=C(n2c(=O)[nH]c3ccccc32)CC1)c1ccc(F)cc1`, the Potency result in the experiment on MKL-1, in the experiment on MKL-2, in the experiment on C33A, with CASKI, in the experiment on Es-2 and in the experiment on HeLa was “inactive” each time. For the same molecule, the Potency result in the experiment on Hek293T, with JEG-3 and with Tov-21-G was “inactive” in each case. In addition, the Potency in the experiment on UISO is 26.6 µM (active).
On to `Cc1ccc(-c2ncc(Cl)cc2-c2ccc(S(C)(=O)=O)cc2)cn1`, for which the Potency result in the experiment with MCC-13, in the experiment on MKL-1, in the experiment on MKL-2, in the experiment with UISO, with WaGa and in the experiment on C33A was “inactive” each time. Moreover, the Potency entry in the experiment with CAOV3, in the experiment on CASKI, in the experiment with Es-2, in the experiment on HeLa, in the experiment with Hek293T and in the experiment with JEG-3 was “inactive” in each case. Further, the Potency result in the experiment on OV90, with SKOV3 and in the experiment on Tov-21-G was “inactive” throughout.
On to `Oc1ccc(Cl)cc1Cc1cc(Cl)ccc1O`, for which the Potency entry in the experiment with MCC-26, in the experiment with CASKI, in the experiment on Es-2, in the experiment with HeLa, with Hek293T and with JEG-3 was “inactive” in each case. The Potency result with OV90, in the experiment with PA-1 and with Tov-21-G was “inactive” throughout. For the same molecule, the Potency in the experiment with MKL-1 was 23.7 µM (active); in the experiment with MKL-2, 11.9 µM (active).
For the molecule `O[C@@H](c1cc(C(F)(F)F)nc2c(C(F)(F)F)cccc12)[C@H]1CCCCN1`, the Potency was 21.1 µM (active) in the experiment with MKL-1; 2.99 µM (active) with MKL-2; 23.7 µM (active) in the experiment with UISO; 28.2 µM (active) in the experiment on C33A; 25.1 µM (active) in the experiment with SKOV3.
